Reference: PubChem BioAssay (NCATS)
Records with an inconclusive call do not appear. Entries that show only a call come without a potency. Values without a mark were called inactive. Calls of active or inactive are those of the source. Calls come from the whole dose curve; as a rule, active = well fitted inhibition curve with a large enough effect; inconclusive = small, poorly fitted or top-dose-only effect; inactive = flat fitted curve, though single readings scatter. Where a SMILES comes first, the peptide text is derived from it. [ ]: non-standard residue; d: D form. The star is where a group is joined. Dolaproine = CO[C@@H]([C@@H]1CCCN1)[C@@H](C)C(=O)O; Dil = CC[C@H](C)[C@H](NC)[C@@H](CC(=O)O)OC; Doe = c1ccc(C[C@H](N*)c2nccs2)cc1; Aib = CC(C)(N)C(=O)O

Molecular target: Glutathione peroxidase 1 (Homo sapiens) (UniProt P07203)
Sequence (P07203 whole entry, looked up): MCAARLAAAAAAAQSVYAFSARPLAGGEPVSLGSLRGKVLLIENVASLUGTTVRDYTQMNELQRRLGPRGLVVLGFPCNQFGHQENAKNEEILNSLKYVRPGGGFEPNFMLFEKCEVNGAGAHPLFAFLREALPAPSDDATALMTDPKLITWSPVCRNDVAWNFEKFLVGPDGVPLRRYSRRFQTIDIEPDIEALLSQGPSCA
Experiment: Primary qHTS Assay for Inhibitors of Recombinant Selenoprotein Glutathione Peroxidase 1 (GPX1) (AID 1845191); note: nearly all actives have a fitted effect of over 65% in size
Details: recombinant GPX1, GR-coupled NADPH fluorescence, 15 min; series mostly up to 48.8 µM
Text: Assay Provider: Elias S.J. Arner MD PhD.
Department of Medical Biochemistry and Biophysics
Karolinska Institutet, Solna, Stockholm, Sweden
Selenoprotein glutathione peroxidases (GPX), like the ubiquitously expressed GPX1 and the ferroptosis modulator GPX4, enact their antioxidant activities by reducing hydroperoxides using glutathione. […] GPX1 and GPX4 inhibitors have thus shown promise as anti-cancer agents. Existing inhibitors are often promiscuous, or modulate GPX activity only indirectly, so novel direct inhibitors identified through screening against GPX1 and GPX4 could be valuable. Here, we developed optimized glutathione reductase (GR)-coupled GPX assays for the biochemical high-throughput screen (HTS) of almost 12,000 compounds with known mechanisms of action. Initial hits were triaged using a GR counter-screen, assessed for isoform specificity using a separate GPX2 assay, and were assessed for general selenocysteine-targeting activity using a thioredoxin reductase (TXNRD1) assay. With this suite of assays, we identified novel GPX1/GPX2- and GPX4-specific inhibitors and can here present a validated pipeline for future discovery research for selenoprotein-targeting agents.
SEQUENCE No. (e.g., 1, 2, 3, etc.); […] (e.g., Cells, Incubation, Reagent, etc.); VALUE; DESCRIPTION.
1; Reagent 1; 3 uL; GPx1 enzyme or no enzyme control in 1536-well, black, solid Greiner assay plate.
2; Compound; 25 nL; Kalypsis pin tool (Wako USA) equipped with a 1536-well pin head.
3; Incubation; 30 min; room temperature.
4; Reagent 2; 1 uL; 10 nM GPX1, 1 mM GSH, 0.5 mM CHP, 0.5 mM NADPH, 100 nM GR, 0.01% BSA substrate
5; Detection; Fluorescence; ViewLux microplate reader, excitation 340 nm and emission 450 nm.
6; Incubation; 15 min; room temperature.
7; Detection; Fluorescence; ViewLux microplate reader, excitation 340 nm and emission 450 nm.
NOTES (numbers refer to Sequence numbers above)
1. 3 uL of 16.66 nM GPX1 and 0.016% BSA in assay buffer (50 mM Tris-HCl, 2 mM EDTA (pH 7.5), 150 mM NaCl) was added to columns 3-48 of 1536-well assay plates using a BioRAPTR Flying Reagent Dispenser (Let's Go Robotics (LGR), Carlsbad, CA). A no-enzyme control (0.01% BSA in TES assay buffer) was added to columns 1-2.
2. 25 nL of test compounds and DMSO controls were added to each well with a pin tool (Kalypsys).
3. The assay plates were incubated for 30 minutes at room temperature.
4. 1 uL of master mix (500 nM glutathione reductase (GR), 5 mM reduced glutathione (GSH), 2.5 mM NADPH in assay buffer) was added. 1 uL of cumene hydroperoxide (CHP) ([2.5 mM] in 50% EtOH) was then added within 5 minutes to initiate the reaction. Final concentrations were: 10 nM GPX1, 1 mM GSH, 0.5 mM CHP, 0.5 mM NADPH, 100 nM GR, 0.01% BSA.
5. Initial fluorescence readout (t=0) at 340/450 nm was measured using a ViewLux multimodal detector (PerkinElmer, Waltham, MA).
7. Endpoint fluorescence readout (t=15) at 340/450 nm was measured 15 min after room temperature incubation.

Q: For `CN1CCc2cc3c(cc2C1C1OC(=O)c2c1ccc1c2OCO1)OCO3` (stereo not given), which Potency is on record?
A: The Potency was “inactive”.

Q: For `c1cncc(OC[C@@H]2CCN2)c1`, which Potency is on record?
A: Its Potency is “inactive”.

Q: How did the Potency turn out when `COC(=O)C1=COC(C)C2CN3CCC4(C(=O)Nc5ccccc54)C3CC12` (stereo not given) was run?
A: The Potency was “inactive”.

Q: `CO[C@H]1[C@H](O)[C@H](O[C@H]2CC[C@]3(C=O)C4CC[C@]5(C)[C@H](C6=CC(=O)OC6)CC[C@]5(O)C4CC[C@@H]3C2)O[C@@H](C)[C@@H]1O` (stereo not given in full) was tested. Which Potency did it give?
A: The Potency was “inactive”.

Q: Which Potency does the source give for `C/C=C(\C)C(O)C(C)/C=C(C)/C=C/C/C(C)=C/Cc1nc(OC)c(OC)c(O[C@@H]2O[C@@H](C)[C@H](O)[C@@H](O)[C@H]2O)c1C` (stereo not given in full) here?
A: Its Potency is “inactive”.

Q: For `CO[C@@H]1[C@@H](O)[C@@H](O[C@H]2CC[C@]3(C=O)C4CC[C@]5(C)[C@@H](C6=CC(=O)OC6)CC[C@]5(O)[C@@H]4CC[C@H]3C2)O[C@@H](C)[C@H]1O[C@@H]1O[C@H](CO[C@@H]2O[C@H](CO)[C@@H](O)[C@H](O)[C@H]2O)[C@@H](O)[C@H](O)[C@H]1O` (stereo not given in full), which Potency is on record?
A: Its Potency is “inactive”.

Q: Which Potency does the source give for `C[C@@H]1CN(Cc2ccc(F)cc2)CCN1C(=O)COc1ccc(Cl)cc1NC(N)=O` here?
A: The Potency was “inactive”.

Q: Which Potency does the source give for `O=C1N[C@@H](Cc2ccccc2)CN2CCCC[C@@H]12` here?
A: Its Potency is “inactive”.

Q: How did the Potency turn out when `CCCCCn1cc(C(=O)c2cccc3ccccc23)c2ccccc21` was run?
A: The Potency was “inactive”.

Q: How did the Potency turn out when `C[C@H]1C/C=C/[C@H]2[C@@H]3O[C@]3(C)[C@@H](C)[C@H]3[C@H](Cc4ccccc4)NC(=O)[C@]32OC(=O)O/C=C/[C@@](C)(O)C1=O` was run?
A: The Potency was “inactive”.

Q: With `CCOC(=O)C1(c2ccccc2)CCCN(C)CC1` (stereo not given) as the compound, how does the Potency read?
A: Its Potency is “inactive”.

Q: How did the Potency turn out when `C=C(C)[C@@]12O[C@@H]1[C@@]1(C)C(=CC2=O)CC[C@@H](OC(C)=O)[C@@H]1C` was run?
A: The Potency was “inactive”.

Q: For `Cc1c(Cl)c(OCC(=O)N2CCN(C)CC2)nc2sc(C(=O)NC3CC3)c(N)c12`, which Potency is on record?
A: The Potency was “inactive”.

Q: `CCC1CN2CCc3cc(OC)c(OC)cc3C2CC1CC1=NCCc2cc(O)c(OC)cc21` (stereo not given) was tested. Which Potency did it give?
A: Its Potency is “inactive”.

Q: `C[C@@H]1C[C@@H](O)[C@]2(O)O[C@@H]3C[C@@]4(C=O)C(CC[C@@H]5C4CC[C@]4(C)[C@@](O)(C6=CC(=O)OC6)CC[C@]54O)C[C@H]3OC2O1` (stereo not given in full) was tested. Which Potency did it give?
A: The Potency was “inactive”.

Q: `CCC1CN2CCC3(C(=O)Nc4cccc(O)c43)C2CC1/C(=C/OC)C(=O)OC` (stereo not given) was tested. Which Potency did it give?
A: Its Potency is “inactive”.

Q: How did the Potency turn out when `CCOC(=O)Nc1ccc(NCc2c(C)cc(C)cc2C)cc1N` was run?
A: The Potency was “inactive”.

Q: Which Potency does the source give for `CCC(C)(O)C1(C(=O)O)COC(=O)C1` (stereo not given) here?
A: The Potency was “inactive”.

Q: `C[C@H](CCC(=O)O)C[C@H](C)C[C@H](C)C(=O)/C=C(\O)[C@H](C)C[C@H](C)C/C=C/[C@@H](C)[C@@H](O)[C@@H](C)[C@@H](O)C[C@@H]1CC[C@@](C)([C@H]2CC[C@@](C)([C@@H](C)O)O2)O1` was tested. Which Potency did it give?
A: Its Potency is “inactive”.

Q: How did the Potency turn out when `CC(=O)OC[C@]12C[C@H](O)C(C)=C[C@H]1O[C@@H]1[C@H](O)[C@@H](OC(C)=O)[C@@]2(C)[C@]12CO2` was run?
A: The Potency was “inactive”.

Q: For `CC1CCCC(O)CC(=O)Cc2cc(O)cc(O)c2C(=O)O1` (stereo not given), which Potency is on record?
A: The Potency was “inactive”.

Q: How did the activity, negative = inhibition turn out when `CC[C@H](C)[C@H](NC(=O)[C@H]1CCCCN1C)C(=O)N(COC(=O)CC(C)C)[C@H](C[C@@H](OC(C)=O)c1nc(C(=O)N[C@@H](Cc2ccc(O)cc2)C[C@H](C)C(=O)O)cs1)C(C)C` was run?
A: The activity, negative = inhibition was -5.19% [at 1.09 µM].

Q: For `CN1C2CCC1CC(OC(=O)N1Cc3ccccc3NC1=O)C2` (stereo not given), which Potency is on record?
A: Its Potency is “inactive”.

Q: How did the Potency turn out when `CN1C(=O)N(c2ccc(C#N)c(C(F)(F)F)c2)C(=O)[C@@]1(CO)c1ccccc1` was run?
A: The Potency was “inactive”.

Q: For `COc1ccc(CN(C(=O)[C@@H](N)Cc2c(C)cc(C(N)=O)cc2C)[C@@H](C)c2ncc(-c3ccccc3)[nH]2)cc1C(=O)O`, which Potency is on record?
A: Its Potency is “inactive”.

Q: With `C/C=C(\C)C(=O)OC1C2C3(C)CCC(OC4CC(OC)C(OC5OC(C)C(O)C(OC)C5O)C(C)O4)CC3CCC23OC32CCC(C(C)=O)C2(C)C1OC(=O)/C(C)=C/C` (stereo not given) as the compound, how does the Potency read?
A: Its Potency is “inactive”.

Q: For `CC(=O)OC[C@]12C[C@H](OC(=O)CC(C)C)C(C)=C[C@H]1O[C@@H]1[C@H](O)[C@@H](O)[C@@]2(C)[C@]12CO2`, which Potency is on record?
A: The Potency was “inactive”.

Q: For `C[C@H]1CCC[C@H](O)CCC/C=C/c2cc(O)cc(O)c2C(=O)O1`, which Potency is on record?
A: Its Potency is “inactive”.

Q: Which Potency does the source give for `CC(=O)OC[C@]12C[C@H](OC(C)=O)C(C)=C[C@H]1O[C@@H]1[C@H](O)[C@@H](O)[C@@]2(C)[C@]12CO2` here?
A: Its Potency is “inactive”.

Q: `NC(=O)[C@@H](CC1CC1)[C@@H](CCC(F)(F)F)C(=O)N[C@H]1N=C(c2ccccc2)c2cccc(F)c2NC1=O` was tested. Which Potency did it give?
A: The Potency was “inactive”.

Q: For `O=C(CC1NCCC[C@H]1O)Cn1cnc2cc(Br)c(Cl)cc2c1=O` (stereo not given in full), which Potency is on record?
A: Its Potency is “inactive”.

Q: How did the Potency turn out when `CC[C@H](C)[C@@H]([C@@H](CC(=O)N1CCC[C@H]1[C@H](OC)[C@@H](C)C(=O)N[C@@H](Cc1ccccc1)c1nccs1)OC)N(C)C(=O)[C@@H](NC(=O)C(C)(C)N)C(C)C` (H-[Aib]V[Dil][Dolaproine]-Doe) was run?
A: The Potency was “inactive”.

Q: For `C[C@@H]1O[C@@H](O[C@H]2CC[C@@]3(C)C(CC[C@@H]4C3CC[C@]3(C)[C@@H](C5=CC(=O)OC5)CC[C@]43O)C2)[C@H](O)[C@H](O)[C@H]1O` (stereo not given in full), which Potency is on record?
A: The Potency was “inactive”.

Q: How did the Potency turn out when `CCOC(=O)C1(CCc2ccccc2)CCN(Cc2ccc(NC(C)=O)cc2)CC1` was run?
A: The Potency was “inactive”.

Q: How did the Potency turn out when `C=CC/C=C\C/C=C\CCCCCCCc1cc(O)cc(O)c1` was run?
A: Its Potency is “inactive”.

Q: How did the Potency turn out when `COc1ccc(C(C)(C)C)cc1CN[C@H]1C2CCN(CC2)[C@H]1C(c1ccccc1)c1ccccc1` was run?
A: The Potency was “inactive”.

Q: Which Potency does the source give for `O=C1CN=C(c2cccc(Br)c2)c2oc3ccccc3c2N1` here?
A: Its Potency is “inactive”.

Q: `COc1cc2c(cc1F)C(c1ccccc1Cl)=Nc1c(n[nH]c1C)N2` was tested. Which Potency did it give?
A: The Potency was “inactive”.

Q: Which Potency does the source give for `CC(C)C[C@H]1C(=O)N2CCC[C@H]2[C@]2(O)O[C@](NC(=O)[C@@H]3C[C@@H]4c5cccc6[nH]cc(c56)C[C@H]4N(C)C3)(C(C)C)C(=O)N12` here?
A: Its Potency is “inactive”.

Q: `CN(Cc1cccc(-c2ccncc2)c1)C(=O)Oc1ccc(-c2ccc(C(N)=O)cc2)cc1` was tested. Which Potency did it give?
A: Its Potency is “inactive”.
